Among the data in PubChem BioAssay (NCI) are growth values, retold here.

Molecules are shown by their SMILES. Compounds without any hit were thinned out: in the full panel of roughly 83,000, 20% have a hit.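 Single-dose data. Exposure time 48 hours. Values below 10 considered active.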 Values without a mark were called inactive. Active and inactive are the calls of the source.

The assay relates to HL-60(TB) leukemia. Kind of assay: NCI-60 one-dose screen, 48 h (100 = growth as untreated, 0 = no growth, -100 = all killed). The following applies: 10 µM unless noted.

For `CC(C)=CCc1cc(O)cc2c1OC(C=C(C)C)C1=C2C(=O)C2=C(NCCS2(=O)=O)C1=O` (centres undefined), the growth is -35.7% (active).
Next, `COc1cc(C2C=C(C)N=C3SC=NN32)cc(OC)c1OC` (centres undefined): 94.7%; `O=C(CN1C(=O)NC(c2ccccc2)(c2ccccc2)C1=O)c1ccc(N2CCCC2)cc1`: 85.5%.
Next, `NS(=O)(=O)Oc1ccc(NC(=O)C2CCCCCC2)cc1`: 99.2%; `COc1ccc(C2=C/C(=C\c3ccccc3O)C(=O)N2Cc2ccccc2)cc1`: 40.9%.
Next, `N=C(N)c1ccc(-c2ccc(-c3ccccc3)o2)cc1`: -62% (active); `Cc1cccc(Oc2ccc(Nc3ncnc4ccc(NC(=O)CN5CCN(C)CC5)cc34)cc2Cl)c1`: -40.2% (active); `COc1ccc(-c2nc(Cl)c3c(C)nn(-c4ccc(F)cc4)c3n2)cc1`: 98.3%.
With `O=C(Oc1cccc2ccccc12)Oc1cccc2ccccc12`, the growth was 88.4%.
In the case of `CCCOC(=O)c1c(C)n(C)c2scc[n+]12` it was 92.6%; in that of `COc1ccccc1N1CCN(C(CNS(=O)(=O)c2ccc(Cl)cc2)c2cccnc2)CC1` (centres undefined), 66.1%.
Turning to `Nc1ncnc2c1c(-c1ccc(Oc3ccccc3)cc1)nn2CC1SSCC1O` (centres undefined), the growth was -25.9% (active).
In the case of `COC(=O)C1=C(C(=O)ON)[C@@H]2C=C[C@@]1([C@@H](Cc1ccccc1)Nc1ccccc1)O2` it was -3.29% (active); in that of `O=C(CCN1CCCCC1)c1ccc(Cl)cc1`, 111%.
Next, `COc1ccc(CN2c3ccccc3Oc3ccccc32)cc1O`: 15.6%; `Cc1c(C(=O)Nc2ccccc2F)sc2c(=O)[nH]cnc12`: 83.2%; `O=C(Nc1ccccc1O)c1ccccc1Nc1ccnc(C(F)(F)F)c1`: 68.3%.
In the case of `COc1ccccc1Nc1nnc(COc2ccc(CNC(=O)CCCC/C=C/C(C)C)cc2OC)o1` it was 81.1%; in that of `CCOc1ccc2c(c1)CN(Cc1ccc(Cl)cc1)CO2`, 94.9%.
Take `CCOC(=O)/C(C#N)=C1/C(=O)Nc2ccccc21`: the growth is 149%.
On to `COC(CC(F)F)c1cn(S(=O)(=O)c2ccc(C)cc2)c2ccccc12` (centres undefined), for which the growth is 8.92% (active).
Next, `C[C@@H](NC(=O)c1ncnc(N)c1Cl)c1ncc(C(=O)Nc2cc(C(F)(F)F)c(Cl)cn2)s1`: 35.4%; `Cc1c(C(=O)CCl)c(=O)n(-c2ccccc2)n1C`: 56.9%.
Next, `COC(=O)c1nc(=S)[nH]c(C(=O)OC)c1C(=O)c1ccc(OC)cc1`: 107%; `CCN(CC)c1ccc2nc3ccc(N=Nc4ccc(O)cc4)cc3[n+](-c3ccccc3)c2c1`: 21.8%.
Next, `Nc1nc(NC2CC2)c2ncn(C3C=CC(CO)C3)c2n1` (centres undefined): 86.6%; `Cc1cc(C)c(S(=O)O)c(C)c1`: 102%; `COc1cc(Nc2cc(C)nc(N3CCN(c4ccnc5cc(Cl)ccc45)CC3)n2)cc(OC)c1`: -6.44% (active).
Take `COc1ccc(CNc2c3ccccc3nc3ccc(OC)cc23)cc1`: the growth is -20.7% (active).
Next, `Cc1ccc(-c2nc3nc(-c4ccccc4)nc(N4CCCN(S(C)(=O)=O)CC4)c3o2)cc1`: 99.6%; `COc1cccc(/C=N/NC(=S)NC2CC3CCC2C3)c1O` (centres undefined): 71.3%.
In the case of `COc1ccc(C(=O)Cn2c(C(=O)c3ccccc3)nc3ccccc32)cc1` it was -27.5% (active); in that of `COCCOC(C)C(/C=N/NC(N)=S)=N/NC(N)=S` (centres undefined), 81.6%.
`O=C(N/N=C/c1ccccc1O)c1ccccc1O`: the growth was 4.12% (active).
In the case of `COc1cc(/C=C/c2nc(Nc3ccc(S(=O)(=O)Nc4cc(C)on4)cc3)c3ccccc3n2)ccc1O` it was 27.4%; in that of `CC(C)=CCCC(C)c1ccc(C)c2c1OCN(CCCCCO)C2` (centres undefined), 51.7%.
Turning to `Cc1nc2c(nnn2-c2ccccc2)c2nc(-c3ccccc3)oc(=O)c12`, the growth is 109%.
Take `Oc1c(CN2CCOCC2)cc(COCc2ccccc2)c2cccnc12`: the growth was 0.702% (active).
Next, `COc1ccc(-c2cc(-c3cc(OC)c(OC)c(OC)c3)c(C#N)c(N3CCOCC3)n2)cc1O`: -31.8% (active); `Nc1nc(N)c2cc(Sc3cccc(C(F)(F)F)c3)ccc2n1`: 24.6%; `O=C(CCc1nnc2sc(OCc3ccccc3)nn12)c1nc2ccc([N+](=O)[O-])cc2[nH]1`: 97.9%.
Regarding `CO[C@H]1C[C@@H]2CC[C@@H](C)[C@@](O)(O2)C(=O)C(=O)N2CCCC[C@H]2C(=O)O[C@H]([C@H](C)C[C@@H]2CC[C@@H](OCCO)[C@H](OC)C2)CC(=O)[C@H](C)/C=C(\C)[C@@H](O)[C@H](OC)C(=O)[C@H](C)C[C@H](C)\C=C/C=C/C=C/1C`, the growth was 75.7%.
In the case of `O=c1oc2ccccc2c(Cl)c1Cl` it was 41.4%.
Next, `S=c1nn[nH]n1C1CCCCC1`: 79.8%; `O=c1[nH]c(-c2ccncc2)nc2sc3c(c12)CCCCCC3`: 91.4%.
In the case of `CCOC(=O)/C=C/c1c(C)[nH]c(=O)[nH]c1=O` it was 75.3%; in that of `CCOC(=O)c1cnc2ccc(Br)cc2c1Nc1cccc(S(N)(=O)=O)c1`, 99.5%.
For `NC1CCC(Nc2nc(NCc3ccc(-c4ccccc4O)nc3)c3ncn(C4CCCC4)c3n2)CC1` (centres undefined), the growth was -41.8% (active).
Next, `Cn1ccnc1C(=O)/C=C/c1ccc(CC(=O)Nc2ccc(Cl)cc2)cc1`: 5.24% (active).
In the case of `COc1cc(OC)c(/C=C/C(=O)c2c(O)cc(OC)c(C3CCN(C)CC3)c2OC)c(OC)c1` it was -35.6% (active); in that of `CCCCCCCCN(CCCCCCCC)C(=O)CCl`, 105%.
In the case of `OCc1cnc2ccccc2c1NC1CCCCCC1` it was 88.5%.
Take `Cn1c(Nc2ccc(C(F)(F)F)cc2)nc2cc(Oc3ccnc(-c4ncc(C(F)(F)F)[nH]4)c3)ccc21`: the growth was 30.3%.
Next, `CC(C)CCSc1nc(Nc2ccccc2)c(C#N)c(-c2ccccc2)n1`: 76.5%.
Take `COc1ccc(-c2[nH]c(=S)n(C(CC3(C)NCC(=O)N3n3c(-c4ccccc4)cc(C)nc3=S)c3ccc(OC)cc3)c(=O)c2Br)cc1` (centres undefined): the growth is 59.6%.
Next, `O=C1c2cc3c(cc2-c2c1c1ccc(Cl)cc1c(=O)n2C[C@H](O)[C@@H](O)[C@H](O)CO)OCO3`: -5.75% (active); `C=C(Cl)COC(=O)C(C)(C)O`: 103%; `COc1ccc2c(c1)nc(N)c1c3ccccc3cn21`: 67.1%.
Next, `CC(C)c1nc(N(C)S(C)(=O)=O)nc(-c2ccc(F)cc2)c1/C=C/[C@@H](O)C[C@@H](O)CC(=O)O`: 114%; `c1ccc(CCn2cccc2)nc1`: 1.63% (active); `O=C(CSc1nc2ccc([N+](=O)[O-])cc2[nH]1)Nc1cccc([N+](=O)[O-])c1`: 57.5%.
In the case of `Cc1nc(N)[nH]c(=O)c1C` it was 218%; in that of `O=C(O)Cc1ccc(O)c(O)c1`, 82.1%; in that of `COc1cccc(-c2nc(-c3ccc(N)cc3)co2)c1`, 52.9%.
For the compound `N/N=C(/Cc1ccccc1)NNC(N)=S`, the growth was 97.8%.
In the case of `COc1ccccc1/C=C/C(=O)CCC(=O)O` it was 88.3%.
Next, `Cc1ccc(NC(=O)c2sc3nc4c(cc3c2N)C(=O)CCC4)cc1Cl`: 106%; `O=C(CN1CCN(c2cc3c(cc2F)c(=O)c(C(=O)O)cn3C2CC2)CC1)Nc1cc(=O)[nH]c(=O)[nH]1`: 103%.
In the case of `CCOC(=O)c1nn(C2CCCCO2)c2ccc(NC(=O)CSc3nc4ccccc4c(=O)[nH]3)cc12` (centres undefined) it was 118%; in that of `COc1cccc(-c2nn(-c3ccccc3)cc2-c2ccnc(NCCNS(=O)(=O)c3ccc(C(F)(F)F)cc3)c2)c1`, -20.9% (active); in that of `CNCCNc1nc2ccccc2c2c(=O)c3cc(F)ccc3sc12`, -33.1% (active).
`COC(=O)CNc1nc(N(C)O)nc(N(C)O)n1`: the growth is -7.42% (active).
Next, `CC1(C)N=C(N)N=C(N)N1c1ccc(F)c(C(F)(F)F)c1`: 13.4%; `CC1SC(c2ccccc2O)N(NC(=O)CCC(=O)c2nc3ncccc3[nH]2)C1=O` (centres undefined): 101%; `CO/N=C(/C(=O)NC1C(=O)N2C(C(=O)O)=C(COC(N)=O)CSC12)c1ccco1` (centres undefined): 109%.
Next, `CSCCC(NC(=O)C(Cl)Cl)C(=O)O` (centres undefined): 98.1%; `C/C(=C(\c1ccc(OCCCN(C)C)cc1)c1ccc(OC(=O)Cc2ccccc2)cc1)c1ccc(Cl)cc1`: 78%.
In the case of `CCCCC1COc2cccc3c(SCC(=O)N(C)c4cccc(Cl)c4)cc[n+]1c23` (centres undefined) it was 102%; in that of `CS(=O)(=O)Nc1cc(-c2ccc3ncnc(Nc4ccc5c(cnn5Cc5cccnc5)c4)c3c2)cnc1Cl`, 33.6%; in that of `COc1cccc(-c2nc3sccn3c2-c2ccnc(NCCCNS(=O)(=O)c3ccccc3)c2)c1`, -12.4% (active).
Regarding `Nc1ccccc1-c1ccn[nH]1`, the growth was 95.6%.
Next, `COc1ccc(/C=C/C(=O)CCC(=O)O)cc1OC`: 96.7%; `N#Cc1nc(-c2ccccc2)oc1S(=O)(=O)N1CCN(c2ccc(F)cc2)CC1`: 28.1%; `COc1cc2c(c(OC)c1OC)CCC(c1cccc(C(=O)Nc3ccc(Br)cc3)c1)O2` (centres undefined): 73.1%.
Next, `Cc1ccc2cc3c(N)c4c(C)ccc(C)c4nc3nc2c1`: 12.6%; `CCc1nnc(NC(=O)c2ccoc2COc2ccccc2)s1`: 19.3%.
Next, `O=C1c2cc(S(=O)(=O)O)ccc2C(=O)c2c1cccc2[N+](=O)[O-]`: 101%.
For `CN1[C@@H]2CC[C@H]1/C(=C\c1ccccc1)C1=C2[C@@H](c2ccccc2)C(C#N)=C(N)O1`, the growth was 60.4%.
Next, `Oc1ccc2cc(Br)ccc2c1-c1c(O)ccc2cc(Br)ccc12`: 81.2%.
